# According to PubChem BioAssay (NCI):
# Compounds without any hit were thinned out: in the full panel of roughly 79,000, 15% have a hit. A number with no mark means an inactive call. The source made the active and inactive calls. Rule as the data show it: active = growth inhibition above about 70%; inactive = the rest.
# Legend:
# [1] = NCI Yeast Anticancer Drug Screen. Data for the rad52 strain (AID 147);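 also: 0% = growth of vehicle-treated control cultures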; details: S. cerevisiae rad52 mutant growth inhibition, active compounds read high
# Outline: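 Yeast strain carrying a DNA damage repair alteration was exposed to test compounds. Growth inhibition was measured relative to vehicle-treated controls.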
# [2] = NCI Yeast Anticancer Drug Screen. Data for the wt1 strain (AID 149);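 also: 0% = growth of vehicle-treated wt1 cultures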; details: S. cerevisiae wt1 strain (SPY 50644) growth inhibition, active compounds read high
# Outline: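 Readout: yeast growth inhibition, normalised to vehicle controls, in the wt1 strain exposed to test compounds.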
# [3] = NCI Yeast Anticancer Drug Screen. Data for the rad50EPP+ strain (AID 151);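 also: 0% = growth of vehicle-treated control cultures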; details: S. cerevisiae rad50 mutant strain, active compounds read high
# Outline: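 Yeast strain carrying rad50 alteration (rad50EPP+) exposed to compounds; growth inhibition measured relative to vehicle-treated controls.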
# [4] = NCI Yeast Anticancer Drug Screen. Data for the rad50 strain (AID 155);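 also: 0% = growth of vehicle-only cultures of the same strain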; details: S. cerevisiae rad50 strain growth inhibition, active compounds read high
# Outline: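 Compounds were tested on a yeast strain with an engineered DNA damage repair alteration; the reported value is growth inhibition normalised to vehicle treatment.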
# [5] = NCI Yeast Anticancer Drug Screen. Data for the mec2-1 strain (AID 157); details: S. cerevisiae mec2-1 strain, active compounds read high
# Outline: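 mec2-1 yeast strain, carrying an alteration in DNA damage repair or cell cycle control, was exposed to compounds; growth inhibition was measured relative to vehicle-treated controls.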
# [6] = NCI Yeast Anticancer Drug Screen. Data for the rad14 strain (AID 159);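 also: 0% = growth of vehicle-treated control cultures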; details: S. cerevisiae rad14 strain growth inhibition, active compounds read high
# Outline: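 Compound-treated yeast with a defined DNA-repair lesion; growth inhibition normalised to vehicle-treated cultures.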
# [7] = NCI Yeast Anticancer Drug Screen. Data for the sgs1 mgt1 strain (AID 161);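 also: 0% = growth of cultures given vehicle only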; details: S. cerevisiae sgs1 mgt1 strain, active compounds read high
# Outline: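 This yeast growth screen uses a strain with defined DNA-repair lesions; compound-treated growth is compared with vehicle-treated growth.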
# [8] = NCI Yeast Anticancer Drug Screen. Data for the CLN2oe strain (AID 163);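 also: 0% = growth of vehicle-only control cultures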; details: S. cerevisiae CLN2oe strain, active compounds read high
# Outline: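 Yeast cells carrying a defined cell-cycle control alteration were exposed to test compounds. Growth inhibition was scored against vehicle-treated control cultures.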
# [9] = NCI Yeast Anticancer Drug Screen. Data for the cln2 rad14 strain (AID 165);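 also: 0% = growth equal to vehicle treated cultures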; details: S. cerevisiae cln2 rad14 strain, active compounds read high
# Outline: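 Yeast carrying cln2 and rad14 alterations (cell cycle control and DNA damage repair) were exposed to compounds. Growth inhibition was measured against vehicle-treated controls.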
# [10] = NCI Yeast Anticancer Drug Screen. Data for the bub3 strain (AID 167); details: S. cerevisiae bub3 mutant strain, active compounds read high
# Outline: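 Growth of a checkpoint-deficient yeast mutant is measured after compound exposure. Values represent inhibition relative to vehicle.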
# [11] = NCI Yeast Anticancer Drug Screen. Data for the wt2 strain (AID 169);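 also: 0% = growth of vehicle-treated yeast cultures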; details: S. cerevisiae wt2 strain growth inhibition, active compounds read high
# Outline: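 Yeast cells were exposed to test compounds, and growth inhibition was measured relative to vehicle-treated controls.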
# [12] = NCI Yeast Anticancer Drug Screen. Data for the mlh1 strain (AID 171);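 also: 0% = growth of vehicle-treated control cultures of the same strain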; details: S. cerevisiae mlh1 strain growth inhibition, active compounds read high
# Outline: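 Yeast carrying a defined genetic alteration in DNA damage repair or cell cycle control were exposed to test compounds. Growth inhibition was measured relative to vehicle-treated controls.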
# [13] = NCI Yeast Anticancer Drug Screen. Data for the sgs1 strain (AID 173);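 also: 0% = growth of vehicle-only control cultures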; details: S. cerevisiae sgs1 mutant, active compounds read high
# Outline: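 Yeast mutant strains carrying defined defects in DNA damage repair or cell cycle control were exposed to test compounds. Growth inhibition was scored against vehicle-treated controls.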
# [14] = NCI Yeast Anticancer Drug Screen. Data for the mlh1 rad18 strain (AID 175); details: S. cerevisiae mlh1 rad18 strain growth inhibition, active compounds read high
# Outline: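 Growth inhibition of the yeast strain was measured after compound exposure and expressed relative to vehicle-treated controls. The strain carries defined defects in DNA damage repair.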
# [15] = NCI Yeast Anticancer Drug Screen. Data for the rad18 strain (AID 177); details: S. cerevisiae rad18 mutant growth inhibition, active compounds read high
# Outline: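 Yeast carrying a defined DNA damage repair alteration were exposed to compounds. Growth inhibition was expressed relative to vehicle-treated controls.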
# [16] = at 5.0 µM (retest, dose inferred, filed as 0.5)
# [17] = at 50.0 µM (retest, dose inferred, filed as 5.0)
smiles,measurement,setting,value
O=c1ccc(N=Nc2ccccc2)ccc1O,growth inhibition,[1]; at 1.2 µM,0%
same,growth inhibition,[1]; at 3.7 µM,42%
same,growth inhibition,[1]; at 11.0 µM,95% (active)
same,growth inhibition,[1]; at 33.0 µM,99% (active)
same,growth inhibition,[1]; at 100.0 µM,98% (active)
same,growth inhibition,[2]; at 1.2 µM,16%
same,growth inhibition,[2]; at 3.7 µM,56%
same,growth inhibition,[2]; at 11.0 µM,97% (active)
same,growth inhibition,[2]; at 33.0 µM,99% (active)
same,growth inhibition,[2]; at 100.0 µM,97% (active)
same,growth inhibition,[3]; at 1.2 µM,-8%
same,growth inhibition,[3]; at 3.7 µM,11%
same,growth inhibition,[3]; at 11.0 µM,88% (active)
same,growth inhibition,[3]; at 33.0 µM,98% (active)
same,growth inhibition,[3]; at 100.0 µM,97% (active)
same,growth inhibition,[4]; at 1.2 µM,18%
same,growth inhibition,[4]; at 3.7 µM,87% (active)
same,growth inhibition,[4]; [16],34%
same,growth inhibition,[4]; at 11.0 µM,97% (active)
same,growth inhibition,[4]; at 33.0 µM,99% (active)
same,growth inhibition,[4]; [17],99% (active)
same,growth inhibition,[4]; at 50.0 µM,98.7% (active)
same,growth inhibition,[4]; at 100.0 µM,98% (active)
same,growth inhibition,[5]; at 1.2 µM,-1%
same,growth inhibition,[5]; at 3.7 µM,37%
same,growth inhibition,[5]; [16],28%
same,growth inhibition,[5]; at 11.0 µM,93% (active)
same,growth inhibition,[5]; at 33.0 µM,99% (active)
same,growth inhibition,[5]; [17],99% (active)
same,growth inhibition,[5]; at 50.0 µM,98.7% (active)
same,growth inhibition,[5]; at 100.0 µM,98% (active)
same,growth inhibition,[6]; at 1.2 µM,1%
same,growth inhibition,[6]; at 3.7 µM,91% (active)
same,growth inhibition,[6]; at 11.0 µM,98% (active)
same,growth inhibition,[6]; at 33.0 µM,99% (active)
same,growth inhibition,[6]; at 100.0 µM,99% (active)
same,growth inhibition,[7]; [16],44%
same,growth inhibition,[7]; [17],99% (active)
same,growth inhibition,[7]; at 50.0 µM,98.7% (active)
same,growth inhibition,[8]; at 1.2 µM,-6%
same,growth inhibition,[8]; at 3.7 µM,33%
same,growth inhibition,[8]; at 11.0 µM,93% (active)
same,growth inhibition,[8]; at 33.0 µM,98% (active)
same,growth inhibition,[8]; at 100.0 µM,97% (active)
same,growth inhibition,[9]; [16],-3%
same,growth inhibition,[9]; [17],98% (active)
same,growth inhibition,[9]; at 50.0 µM,98.1% (active)
same,growth inhibition,[10]; at 1.2 µM,10%
same,growth inhibition,[10]; at 3.7 µM,77% (active)
same,growth inhibition,[10]; [16],22%
same,growth inhibition,[10]; at 11.0 µM,97% (active)
same,growth inhibition,[10]; at 33.0 µM,99% (active)
same,growth inhibition,[10]; [17],99% (active)
same,growth inhibition,[10]; at 50.0 µM,97.8% (active)
same,growth inhibition,[10]; at 100.0 µM,99% (active)
same,growth inhibition,[11]; at 1.2 µM,31%
same,growth inhibition,[11]; at 3.7 µM,87% (active)
same,growth inhibition,[11]; at 11.0 µM,99% (active)
same,growth inhibition,[11]; at 33.0 µM,99% (active)
same,growth inhibition,[11]; at 100.0 µM,98% (active)
same,growth inhibition,[12]; at 1.2 µM,10%
same,growth inhibition,[12]; at 3.7 µM,90% (active)
same,growth inhibition,[12]; at 11.0 µM,98% (active)
same,growth inhibition,[12]; at 33.0 µM,99% (active)
same,growth inhibition,[12]; at 100.0 µM,99% (active)
same,growth inhibition,[13]; at 1.2 µM,4%
same,growth inhibition,[13]; at 3.7 µM,62%
same,growth inhibition,[13]; at 11.0 µM,97% (active)
same,growth inhibition,[13]; at 33.0 µM,99% (active)
same,growth inhibition,[13]; at 100.0 µM,98% (active)
same,growth inhibition,[14]; [16],59%
same,growth inhibition,[14]; [17],99% (active)
same,growth inhibition,[14]; at 50.0 µM,98.8% (active)
same,growth inhibition,[15]; at 1.2 µM,9%
same,growth inhibition,[15]; at 3.7 µM,64%
same,growth inhibition,[15]; at 11.0 µM,97% (active)
same,growth inhibition,[15]; at 33.0 µM,99% (active)
same,growth inhibition,[15]; at 100.0 µM,98% (active)
